Measured values from PubChem BioAssay (NCI).
This is part of a sample that, as a whole, favours compounds with a hit. Of some 79,000 tested, about 15% had one in any assay. Active and inactive are the calls of the source. Cut-off read from the data, not from the text of the source: active = growth inhibition above about 70%; inactive = the rest.

Legend:
[1] = NCI Yeast Anticancer Drug Screen. Data for the rad52 strain (AID 147);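 note: 0% = growth of vehicle-treated control cultures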; settings: S. cerevisiae rad52 mutant growth inhibition, active compounds read high
How it was run: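 Genetically altered yeast (DNA damage repair defect) treated with compound; inhibition calculated relative to vehicle.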

[2] = NCI Yeast Anticancer Drug Screen. Data for the wt1 strain (AID 149);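 note: 0% = growth of vehicle-treated wt1 cultures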; settings: S. cerevisiae wt1 strain (SPY 50644) growth inhibition, active compounds read high
How it was run: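 Measured: growth of wt1 yeast under compound versus vehicle treatment, reported as inhibition.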

[3] = NCI Yeast Anticancer Drug Screen. Data for the mgt1 strain (AID 153); settings: S. cerevisiae mgt1 mutant growth inhibition, active compounds read high
How it was run: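 Read-out: yeast growth inhibition vs vehicle control. Strain mgt1, drawn from a panel altered in DNA damage repair or cell cycle control.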

[4] = NCI Yeast Anticancer Drug Screen. Data for the rad50 strain (AID 155);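 note: 0% = growth of vehicle-only cultures of the same strain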; settings: S. cerevisiae rad50 strain growth inhibition, active compounds read high
How it was run: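 Growth of the mutant yeast was measured after compound exposure and referenced to vehicle-treated cultures.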

[5] = NCI Yeast Anticancer Drug Screen. Data for the rad14 strain (AID 159);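 note: 0% = growth of vehicle-treated control cultures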; settings: S. cerevisiae rad14 strain growth inhibition, active compounds read high
How it was run: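 Here, inhibition of yeast growth was measured after compound exposure, using a strain with a genetic defect in DNA damage repair and vehicle-treated cultures as the reference.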

[6] = NCI Yeast Anticancer Drug Screen. Data for the sgs1 mgt1 strain (AID 161);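 note: 0% = growth of cultures given vehicle only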; settings: S. cerevisiae sgs1 mgt1 strain, active compounds read high
How it was run: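 Mutant yeast exposed to compound; growth scored against vehicle-only wells.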

[7] = NCI Yeast Anticancer Drug Screen. Data for the CLN2oe strain (AID 163);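 note: 0% = growth of vehicle-only control cultures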; settings: S. cerevisiae CLN2oe strain, active compounds read high
How it was run: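 Strain altered in cell-cycle control, incubated with compound; growth compared to solvent-treated controls.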

[8] = NCI Yeast Anticancer Drug Screen. Data for the cln2 rad14 strain (AID 165);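 note: 0% = growth equal to vehicle treated cultures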; settings: S. cerevisiae cln2 rad14 strain, active compounds read high
How it was run: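 The screen exposed genetically defined yeast (cln2 rad14) to test compounds and scored growth inhibition relative to vehicle-treated controls.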

[9] = NCI Yeast Anticancer Drug Screen. Data for the bub3 strain (AID 167); settings: S. cerevisiae bub3 mutant strain, active compounds read high
How it was run: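 Whole-cell yeast assay. The mutant strain was incubated with compounds, and growth inhibition was determined by comparison with vehicle-treated cells.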

[10] = NCI Yeast Anticancer Drug Screen. Data for the wt2 strain (AID 169);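 note: 0% = growth of vehicle-treated yeast cultures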; settings: S. cerevisiae wt2 strain growth inhibition, active compounds read high
How it was run: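 Steps: yeast strain treated with compound; growth recorded; inhibition calculated relative to cultures given vehicle alone.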

[11] = NCI Yeast Anticancer Drug Screen. Data for the mlh1 strain (AID 171);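 note: 0% = growth of vehicle-treated control cultures of the same strain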; settings: S. cerevisiae mlh1 strain growth inhibition, active compounds read high
How it was run: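 Yeast screen: mutant strain plus compound, growth scored against vehicle control wells.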

[12] = NCI Yeast Anticancer Drug Screen. Data for the sgs1 strain (AID 173);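 note: 0% = growth of vehicle-only control cultures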; settings: S. cerevisiae sgs1 mutant, active compounds read high
How it was run: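 Inhibition of yeast growth served as the measure. The mutant strain was treated with each compound, and growth was normalised to cultures receiving vehicle alone.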

[13] = NCI Yeast Anticancer Drug Screen. Data for the mlh1 rad18 strain (AID 175); settings: S. cerevisiae mlh1 rad18 strain growth inhibition, active compounds read high
How it was run: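 Compound-treated yeast growth, normalised to vehicle controls. Strain bears defined DNA repair mutations.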

[14] = NCI Yeast Anticancer Drug Screen. Data for the rad18 strain (AID 177); settings: S. cerevisiae rad18 mutant growth inhibition, active compounds read high
How it was run: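 Inhibition values reflect reduced yeast growth compared with vehicle-treated controls, using a strain engineered with a DNA damage repair defect.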

[15] = NCI Yeast Anticancer Drug Screen. Data for the rad50EPP+ strain (AID 151);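 note: 0% = growth of vehicle-treated control cultures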; settings: S. cerevisiae rad50 mutant strain, active compounds read high
How it was run: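 Strain rad50EPP+; compound exposure; % growth inhibition vs vehicle.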

[16] = NCI Yeast Anticancer Drug Screen. Data for the mec2-1 strain (AID 157); settings: S. cerevisiae mec2-1 strain, active compounds read high
How it was run: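 Cells of the genetically defined mec2-1 yeast strain are incubated with test compound. Inhibition of growth is calculated against vehicle-treated controls.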

[17] = at 5.0 µM (retest, dose inferred, filed as 0.5)
[18] = at 50.0 µM (retest, dose inferred, filed as 5.0)

Measured: growth inhibition

CNC(=S)N/N=C(/C)CCC/C(C)=N/NC(=S)NC
active: [4]; at 11.0 µM 87% | [4]; at 33.0 µM 89% | [4]; at 100.0 µM 92% | [7]; at 1.2 µM 80% | [7]; at 3.7 µM 97% | [7]; at 11.0 µM 98% | [7]; at 33.0 µM 98% | [7]; at 100.0 µM 97% | [9]; [17] 70% | [9]; at 33.0 µM 73% | [9]; at 100.0 µM 74% | [10]; at 11.0 µM 78% | [10]; at 33.0 µM 72%
inactive: [1]; at 1.2 µM 28% | [1]; at 3.7 µM 54% | [1]; at 11.0 µM 64% | [1]; at 33.0 µM 64% | [1]; at 100.0 µM 68% | [2]; at 1.2 µM 1% | [2]; at 3.7 µM 35% | [2]; at 11.0 µM 48% | [2]; at 33.0 µM 45% | [2]; at 100.0 µM 44% | [3]; at 1.2 µM 3% | [3]; at 3.7 µM 12% | [3]; at 11.0 µM 22% | [3]; at 33.0 µM 22% | [3]; at 100.0 µM 32% | [4]; at 1.2 µM 36% | [4]; at 3.7 µM 67% | [4]; [17] 40% | [4]; [18] 37% | [4]; at 50.0 µM 66.8% | [5]; at 1.2 µM 30% | [5]; at 3.7 µM 44% | [5]; at 11.0 µM 61% | [5]; at 33.0 µM 61% | [5]; at 100.0 µM 52% | [6]; [17] 48% | [6]; [18] 53% | [6]; at 50.0 µM 66.5% | [8]; [17] 21% | [8]; [18] -2% | [8]; at 50.0 µM 27.2% | [9]; at 1.2 µM 43% | [9]; at 3.7 µM 62% | [9]; at 11.0 µM 65% | [9]; [18] 69% | [9]; at 50.0 µM 54.4% | [10]; at 1.2 µM 16% | [10]; at 3.7 µM 58% | [10]; at 100.0 µM 67% | [11]; at 1.2 µM -2% | [11]; at 3.7 µM 34% | [11]; at 11.0 µM 52% | [11]; at 33.0 µM 37% | [11]; at 100.0 µM 40% | [12]; at 1.2 µM 14% | [12]; at 3.7 µM 24% | [12]; at 11.0 µM 65% | [12]; at 33.0 µM 63% | [12]; at 100.0 µM 62% | [13]; [17] 55% | [13]; [18] 63% | [13]; at 50.0 µM 62.4% | [14]; at 1.2 µM 1% | [14]; at 3.7 µM 21% | [14]; at 11.0 µM 19% | [14]; at 33.0 µM 24% | [14]; at 100.0 µM 37%

Cc1ccccc1NC(=O)c1c(C)oc2c1C(=O)c1ccccc1C2=O
active: [15]; at 100.0 µM 82% | [3]; at 100.0 µM 93% | [4]; at 50.0 µM 82.2% | [4]; at 100.0 µM 86% | [16]; [18] 71% | [16]; at 100.0 µM 92% | [5]; at 100.0 µM 93% | [6]; at 50.0 µM 71% | [7]; at 100.0 µM 87% | [10]; at 100.0 µM 87% | [11]; at 100.0 µM 85% | [12]; at 100.0 µM 83% | [13]; [18] 76% | [13]; at 50.0 µM 77%
inactive: [1]; at 1.2 µM -7% | [1]; at 3.7 µM -6% | [1]; at 11.0 µM 3% | [1]; at 33.0 µM 17% | [1]; at 100.0 µM 69% | [15]; at 1.2 µM -8% | [15]; at 3.7 µM -17% | [15]; at 11.0 µM 7% | [15]; at 33.0 µM 42% | [3]; at 1.2 µM -40% | [3]; at 3.7 µM -35% | [3]; at 11.0 µM -21% | [3]; at 33.0 µM 57% | [4]; at 1.2 µM -13% | [4]; at 3.7 µM -12% | [4]; [17] 6% | [4]; at 11.0 µM -1% | [4]; at 33.0 µM 7% | [4]; [18] 33% | [16]; at 1.2 µM -28% | [16]; at 3.7 µM -31% | [16]; [17] -10% | [16]; at 11.0 µM -24% | [16]; at 33.0 µM 19% | [16]; at 50.0 µM 50.5% | [5]; at 1.2 µM -45% | [5]; at 3.7 µM -28% | [5]; at 11.0 µM -26% | [5]; at 33.0 µM 12% | [6]; [17] -10% | [6]; [18] 3% | [7]; at 1.2 µM -13% | [7]; at 3.7 µM 19% | [7]; at 11.0 µM 9% | [7]; at 33.0 µM 39% | [8]; [17] 1% | [8]; [18] 51% | [8]; at 50.0 µM 53.1% | [10]; at 1.2 µM -6% | [10]; at 3.7 µM -7% | [10]; at 11.0 µM 14% | [10]; at 33.0 µM 30% | [11]; at 1.2 µM -2% | [11]; at 3.7 µM -8% | [11]; at 11.0 µM -12% | [11]; at 33.0 µM -5% | [12]; at 1.2 µM -15% | [12]; at 3.7 µM -15% | [12]; at 11.0 µM -2% | [12]; at 33.0 µM 24% | [13]; [17] -2% | [14]; at 1.2 µM -23% | [14]; at 3.7 µM -24% | [14]; at 11.0 µM -17% | [14]; at 33.0 µM -8% | [14]; at 100.0 µM 55%

CCCCCCCCCCCCCCCCCCNc1nc(=O)n(C2CC(OP(=O)(O)OCC3OC(n4cc(F)c(=O)[nH]c4=O)CC3O)C(CO)O2)cc1F (stereo not given)
inactive: [1]; at 1.2 µM 14% | [1]; at 3.7 µM 12% | [1]; at 11.0 µM -1% | [1]; at 33.0 µM 11% | [1]; at 100.0 µM 66% | [15]; at 1.2 µM 9% | [15]; at 3.7 µM 12% | [15]; at 11.0 µM 7% | [15]; at 33.0 µM 8% | [15]; at 100.0 µM 23% | [3]; at 1.2 µM 25% | [3]; at 3.7 µM 8% | [3]; at 11.0 µM -1% | [3]; at 33.0 µM 32% | [4]; at 1.2 µM 27% | [4]; at 3.7 µM 28% | [4]; [17] 34% | [4]; at 11.0 µM 22% | [4]; at 33.0 µM 37% | [16]; at 1.2 µM 9% | [16]; at 3.7 µM 15% | [16]; [17] 24% | [16]; at 11.0 µM 3% | [16]; at 33.0 µM -1% | [16]; at 100.0 µM 61% | [5]; at 1.2 µM 9% | [5]; at 3.7 µM 0% | [5]; at 11.0 µM 3% | [5]; at 33.0 µM -4% | [5]; at 100.0 µM 51% | [6]; [17] 59% | [7]; at 1.2 µM -23% | [7]; at 3.7 µM -33% | [7]; at 11.0 µM -42% | [7]; at 33.0 µM -9% | [7]; at 100.0 µM 54% | [8]; [17] 7% | [8]; [18] 68% | [9]; at 1.2 µM 4% | [9]; at 3.7 µM 5% | [9]; [17] 15% | [9]; at 11.0 µM -27% | [9]; at 33.0 µM -10% | [9]; at 50.0 µM 68.3% | [9]; at 100.0 µM 40% | [10]; at 1.2 µM -38% | [10]; at 3.7 µM -34% | [10]; at 11.0 µM -68% | [10]; at 33.0 µM 15%
active: [3]; at 100.0 µM 77% | [4]; [18] 88% | [4]; at 50.0 µM 83.9% | [4]; at 100.0 µM 88% | [16]; [18] 91% | [16]; at 50.0 µM 89.4% | [6]; [18] 95% | [6]; at 50.0 µM 87.7% | [8]; at 50.0 µM 86.3% | [9]; [18] 93% | [10]; at 100.0 µM 79%
